Laboratory results from PubChem BioAssay (NCATS).
“And” between values parts separate entries of the source, which are not always exact repeats. Equal values may be shown once. Inconclusive results are not listed. A number with no mark means an inactive call. The source made the active and inactive calls. The call rests on the fitted dose curve; in most records, active means well fitted cell-killing curve with a large enough effect; inconclusive means small, poorly fitted or top-dose-only effect; inactive means flat fitted curve, though single readings scatter.

Experiment: Cell Viability - LYMP2-014 (AID 983); further: nearly all actives have a fitted effect of over 50% in size
Conditions: LYMP2-014 lymphoblastoid cells, viability qHTS; series mostly up to 92.2 µM; activity change, negative = cytotoxicity: at the top concentration
From the text: NIH Chemical Genomics Center [NCGC]
NIH Molecular Libraries Screening Centers Network [MLSCN]
National Institutes of Environmental Health Sciences [NIEHS]
National Toxicology Program [NTP]
We have developed a 1536-well cell-based assay for quantitative high throughput screening (qHTS) against a number of cell lines to determine in vitro cytotoxicity of small molecules. This particular assay uses a human lymphoblastoid cell line (LYMP2-014) purchased from Coriell Institute for Medical Research.
NCGC Assay Protocol Summary:
The CellTiter-Glo luminescent cell viability assay (Promega) is a homogeneous method to measure the number of viable cells in culture. The end point readout of this assay is based on quantitation of intracellular ATP, an indicator of metabolic activity, using the luciferase reaction. Luciferase catalyzes the oxidation of beetle Luciferin to oxyluciferin and light in the presence of ATP. The luminescent signal is proportional to amount of ATP present.
Using the CellTiter-Glo luminescent cell viability assay, the amount of cellular ATP was measured in the lymphoblastoid cell line with complete culture medium following compound treatment for 24 hours. The assay was performed in opaque white Kalypsys 1536-well plates. In the screen, tetraoctylammonium bromide was used as positive control. Library compounds were measured for their ability to cause acute toxicity in the cell line, as reflected by a decrease in intracellular ATP levels, in a concentration-dependent manner. […] AC50 values were determined from concentration-response data modeled with the standard Hill equation.
qHTS protocol for CellTiter Glo lymphoblastoid cellular assay
[Step] [Parameter] [Value] [Description]
1. Reagent; 5 uL; 2500 lymphoblastoid cells/well
2. Time; 5 hr; 37 C incubation
4. Controls; 23 nL; Tetraoctylammonium bromide 6.4pM to 92 uM
5. Time; 24 hr; 37 C incubation
6. Reagent; 5 uL; CellTiter Glo reagent
7. Time; 30 min; Room Temperature
8. Detection; Luminescence; Viewlux plate reader
Keywords: cell viability, cytotoxicity, lymphoblastoid cell line, luminescence, NTPHTS, NTPHTS_NCGC, NIEHS, DSSTox, MLSMR, MLSCN, NIH Roadmap, qHTS, NCGC
Potency means the concentration at half of the fitted maximal effect.

| SMILES | Potency | activity change, negative = cytotoxicity [%] |
| --- | --- | --- |
| Oc1cccc2cccnc12 | 15.8 µM (active) and 12.6 µM (active) |  |
| CCCC(C)(COC(N)=O)COC(=O)NC(C)C (stereo not given) |  | -4.74 |
| NCC(O)c1ccc(O)cc1 (stereo not given) |  | 2.35 |
| c1ccc2c(c1)Nc1ccccc1S2 |  | -0.934 |
| Oc1ccc(Cl)cc1Cc1ccccc1 |  | -3.03 |
| CNCC(O)c1ccc(O)cc1 (stereo not given) |  | -4.04 |
| Oc1ccccc1-c1ccccc1 |  | -1.9 |
| OCCOc1ccccc1 |  | -10.7 |
| CCOP(=S)(OCC)Oc1cc(C)nc(C(C)C)n1 |  | 2.76 |
| N[C@@H](Cc1ccc(N(CCCl)CCCl)cc1)C(=O)O | 31.6 µM (active) |  |
